From PubChem
Hits are enriched below; roughly 0.96% of the tested compounds scored in any of these assays.
TRHR agonist: TRH receptor (human) agonism; TRHR cells, calcium flux fluo-8, FDSS agonist mode; 360,000 tested, 0.18% active; P34981; activation, % at 2 µM; in the data active means activation above about 30%; further: 0% is about no effect
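TRHR-expressing cells loaded with fluo-8 calcium dye; 23 nL library compound pin-transferred, kinetic FDSS fluorescence (Ex 480/Em 530) recorded about 180 s for agonist-induced calcium release, before a 10 nM TRH EC20 addition for potentiator mode.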
TRPV1 PAM: enhances activation of the human vanilloid receptor TRPV1 | TRPV1-expressing cells, Fluo-8 calcium influx, capsaicin EC20 potentiation | potentiation, % at 8.33 µM | 320,000 tested, 0.02% active; in the data active means potentiation above about 80%; inconclusive means between about 30% and that limit; further: 0% is about no effect
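TRPV1-expressing cells were cultured overnight at 35.5C and loaded with Fluo-8 calcium dye for 40 to 90 min at room temperature. After a 10 s baseline, compound was added and calcium influx was read kinetically for 3 min (ex 480/em 520 nm).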
TRPML1 ag: human mucolipin-1 channel agonism | AID 624414 | activation, % (concentration not given with the values) | Q9GZU1 | 410,000 tested, 0.12% active | TRPML1-expressing cells, Ca2+ dye fluorescence, FDSS; in the data active means activation above about 50%; inconclusive means mostly about 30% to 49%; further: 0% is about no effect
Target sequence (Q9GZU1 whole entry, looked up): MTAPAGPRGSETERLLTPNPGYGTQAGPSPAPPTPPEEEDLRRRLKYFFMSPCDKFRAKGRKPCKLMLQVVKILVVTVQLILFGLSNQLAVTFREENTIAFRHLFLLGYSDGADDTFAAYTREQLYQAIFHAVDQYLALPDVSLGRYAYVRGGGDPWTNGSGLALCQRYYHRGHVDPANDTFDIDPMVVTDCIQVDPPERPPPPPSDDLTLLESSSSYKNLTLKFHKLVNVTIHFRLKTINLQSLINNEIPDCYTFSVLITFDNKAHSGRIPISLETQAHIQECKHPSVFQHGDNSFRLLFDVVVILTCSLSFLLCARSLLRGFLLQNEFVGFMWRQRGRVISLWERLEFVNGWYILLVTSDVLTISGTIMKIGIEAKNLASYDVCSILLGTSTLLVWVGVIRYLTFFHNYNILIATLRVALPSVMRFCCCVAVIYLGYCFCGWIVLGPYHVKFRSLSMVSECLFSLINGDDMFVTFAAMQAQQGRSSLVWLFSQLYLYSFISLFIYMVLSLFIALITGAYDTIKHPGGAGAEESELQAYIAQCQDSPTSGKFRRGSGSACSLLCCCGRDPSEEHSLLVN
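TRPML1-DL cells, Tet-induced overnight (~16 h, 37 degrees C), loaded 45-90 min at room temperature with Ca8 no-wash calcium dye plus quencher. FDSS fluorescence: 10 s baseline, compound pin-transfer, 110 s agonist read, then EC80 54-4 (4uM final) and 110 s antagonist read.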
TRPV1 ag: agonists of human vanilloid receptor 1 (TRPV1); Q8NER1; TRPV1-expressing cells, Fluo-8 calcium influx, agonist mode; activation, % at 8.33 µM; 320,000 tested, 0.19% active; AID 540275; in the data active means activation above about 80%; inconclusive means between about 30% and that limit; further: 0% is about no effect
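Cells expressing TRPV1 were dye-loaded with Fluo-8 and read kinetically: 10 s baseline, 3 min after compound (agonist portion), then 2 min after EC20 capsaicin (allosteric enhancer portion). Calcium-bound dye fluorescence at 480/520 nm.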
TRPML1 inh: blocks the human TRPML1 channel; AID 624415; 390,000 tested, 0.02% active; TRPML1-inducible cells, Ca2+ dye fluorescence, FDSS; stronger effect = lower value; inhibition of EC80 agonist-evoked calcium signal; activity change, negative = inhibition, % (no concentration beside the values); in the data active means activity change below about -50%; inconclusive means between about -30% and that limit;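 further: stimulus is agonist 54-4 at its EC80 concentration; on the % scale 0 is the no-effect control and ±100 the full control effect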
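Tet-induced TRPML1-DL cells loaded with Ca8 no-wash calcium dye were read kinetically on FDSS. Compound addition was followed by EC80 agonist 54-4 (4 uM final); inhibition was read over 110 s.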
TRHR enhancer: TRH receptor (human) allosteric enhancement. P34981. TRHR cells, fluo-8 calcium fluorescence, EC20 TRH enhancement. enhancement, % at 2 µM. 360,000 tested, 0.66% active. AID 493056; in the data active means enhancement above about 30%; further: 0% is about no effect
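TRHR-expressing cells loaded with fluo-8 calcium dye were read kinetically (ex 480/em 530) during compound addition, then stimulated with an EC20 of TRH (10 nM final). Enhancement of the Gq-mediated intracellular calcium response was scored.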
* = called active by the depositor; ? = inconclusive; / = no result given.

SMILES	TRHR agonist	TRPV1 PAM	TRPML1 ag	TRPV1 ag	TRPML1 inh	TRHR enhancer
Cc1ccc(C(=O)Nc2ccc(S(=O)(=O)N3CCCC3)cc2)cc1	-1	-40	0	85*	12	-3
CC(C)(C)c1ccc(CN(Cc2ccccc2)C(c2ccccn2)c2nnnn2C(C)(C)C)cc1 (stereo not given)	0	-12	56*	25	3	-1
CC1(C)C2CCC(C2)C1C/C=N/NC(N)=S (stereo not given)	0	/	2	/	-5	33*
COc1cc(NC(=O)c2cccc(Br)c2)nc(OC)n1	-3	-17	0	17	-21	34*
Cc1cc(C(=O)N/N=C/c2cccc([N+](=O)[O-])c2)c(C)n1-c1ccccc1	-1	6	2	89*	7	17
COc1cc(/C=C2/SC(=Nc3ccc(O)cc3)NC2=O)cc(OC)c1O	70*	-10	0	12	-8	6
COc1ccc(-c2nnc(SCC(=O)NC3CCCC3)nc2-c2ccc(OC)c(OC)c2)cc1OC	0	/	1	/	-3	33*
O=[N+]([O-])c1ccc2c(c1)/C(=C/c1ccc(C=S)cc1)C=C2	/	/	-1	/	/	/
CSc1nnc(N2C(=O)C(O)=C(C(=O)c3ccco3)C2c2ccc(F)cc2)s1 (stereo not given)	36*	-11	0	20	-10	3
S=C(NCc1ccncc1)Nc1ccc(Cl)cc1Cl	0	-20	0	80*	10	-2
Clc1ccc(CSc2nnc(-c3ccncc3)s2)cc1	-2	0	2	?	37	-5
c1nc(SSc2ncc3n[nH]nc3n2)nc2n[nH]nc12	/	/	0	/	/	/
O=[N+]([O-])c1ccc(S(=O)(=O)Nc2nc3ccccc3nc2Nc2ccccc2)cc1	0	4	52*	0	0	-5
Cc1ccc2oc(-c3ccc(C)c(NC(=O)COc4ccccc4C)c3)nc2c1	/	/	0	/	/	/
CNc1c(Cl)cc(C=O)cc1Cl	/	/	-1	/	/	/
CCNC(=O)N1CCN(/[N+]([O-])=N/Oc2ccc([N+](=O)[O-])cc2[N+](=O)[O-])CC1	/	/	4	/	1	/
COc1ccc(NS(=O)(=O)c2ccc3[nH]c(=O)[nH]c3c2)cc1OC	1	8	-1	0	-3	32*
COc1cccc(-c2nnc(NC(=O)c3cccc(F)c3)o2)c1	0	10	1	-3	20	33*
COc1ccc(CNc2nc3ccccc3n2Cc2ccc(Cl)cc2)cc1OC	0	12	0	-2	-7	-9
C=C1NN(CC2CC2)C(=O)N1c1ccc(OCc2ccccc2)cc1	/	/	-1	/	/	/
COc1ccc(C2CC(c3ccco3)n3ncnc3N2)cc1 (stereo not given)	0	2	1	0	-5	37*
Cc1cccc(-n2ncc3c(NCCCn4ccnc4)ncnc32)c1	0	13	0	-2	8	1
COc1ccc(Cl)cc1S(=O)(=O)NCCCn1ccnc1	1	2	1	1	24	22
O=C(CSCc1ccccc1)N=Nc1c(O)[nH]c2ccccc12	-1	7	6	7	3	1
Cc1nnc2ccc(-c3cccc(NS(=O)(=O)c4ccccc4Cl)c3)nn12	0	10	0	1	-5	36*
SMILES	TRHR agonist	TRPV1 PAM	TRPML1 ag	TRPV1 ag	TRPML1 inh	TRHR enhancer
Oc1c(C=C2N=c3ccccc3=N2)sc(=S)n1-c1ccccc1	-1	-2	0	0	10	3
O=C(Nc1ccc(F)cc1)Nc1ccc2c(c1)CCC2	1	-1	1	17	3	35*
O=C1S/C(=C\c2ccc(N3CCOCC3)o2)C(=O)N1c1ccccc1	63*	9	57*	?	-5	9
CC(C)CCC1(CCNC(=O)c2cccs2)CCOC(C)(C)C1 (stereo not given)	0	15	1	83*	-9	-13
O=C(CN1C(=O)c2ccccc2C1=O)NC1CCCCC1	-1	8	-1	1	3	-2
COc1cccc(CN2CCN(Cc3cccc(Oc4ccccc4)c3)CC2)c1OC	0	-12	0	5	1	31*
CCCC1O[C@@H]2C[C@H]3[C@@H]4CCC5=CC(=O)C=C[C@]5(C)[C@H]4[C@@H](O)C[C@]3(C)[C@]2(C(=O)CO)O1 (stereo not given in full)	1	-4	1	6	3	33*
